Screens as filed in PubChem BioAssay.
Hits are enriched below; roughly 3.8% of the tested compounds scored in any of these assays.
PfHsp90 set2: growth inhibition of PfHsp90-expressing yeast, primary screen, antimalarial PfHsp90 inhibitor project, S. cerevisiae, BacTiter-Glo luminescence, single point, set 2; inhibition, % at 9.4 µM; actives 0.32% (n = 310,000); BacTiter-Glo ATP, 48 h; yeast lacking PDR1 and PDR3 efflux regulators; AID 504621, 2011;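 active means every replicate shows inhibition above about 80%, whatever the replicate mean, limit read from the data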
B2AR ag: beta2AR agonists driving receptor internalization, primary screen, cell-based, FAP fluorogen, flow cytometry; Am2.2-beta2AR cells; response, % (no concentration beside the values); actives 0.43% (n = 340,000);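 active means response above a set limit, near 3 SD of response in nonfluorescent compounds, cut at about 42% in these data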
Target sequence (P07550 whole entry, looked up): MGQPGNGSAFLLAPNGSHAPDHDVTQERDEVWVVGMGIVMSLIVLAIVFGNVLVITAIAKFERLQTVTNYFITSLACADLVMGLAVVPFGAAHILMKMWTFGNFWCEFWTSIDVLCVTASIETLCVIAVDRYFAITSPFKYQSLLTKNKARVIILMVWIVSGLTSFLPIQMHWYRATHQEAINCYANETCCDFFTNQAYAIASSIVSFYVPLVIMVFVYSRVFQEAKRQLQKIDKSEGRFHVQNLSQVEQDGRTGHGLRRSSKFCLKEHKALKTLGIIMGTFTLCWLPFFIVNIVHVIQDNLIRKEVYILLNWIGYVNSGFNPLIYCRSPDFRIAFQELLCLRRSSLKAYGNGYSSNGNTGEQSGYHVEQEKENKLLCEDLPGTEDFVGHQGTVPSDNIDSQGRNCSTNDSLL
TIM10 inh: growth inhibitors of isogenic TIM10 control yeast, primary screen, counter-screen for tim10-1 yeast inhibitor project, luminescence, uHTS; actives 1.4% (n = 330,000); inhibition, % at 10 µM; S. cerevisiae TIM10 strain growth, BacTiter-Glo luminescence, 24 h;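 active means inhibition of 40% or more at the single tested concentration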;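 further: wild-type TIM10 isogenic control strain grown at permissive 25 °C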
tim10-1 inh: growth inhibitors of tim10-1 mutant yeast, primary screen, luminescence, uHTS. S. cerevisiae tim10-1 ts strain growth, BacTiter-Glo, 24 h. inhibition, % at 20 µM. actives 2.2% (n = 330,000);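 active means inhibition of at least 40%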;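 further: mutant grown at 25 °C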
tim23-1 inh: growth inhibitors of tim23-1 mutant yeast, primary screen, luminescence, uHTS. actives 1.3% (n = 330,000). S. cerevisiae tim23-1 growth, BacTiter-Glo luminescence, 24 h. inhibition, % at 20 µM;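 active means growth inhibition of the mutant yeast at or above 50%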;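 further: temperature-sensitive mutant grown at 25 °C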
Beta2AR ag CP1: beta2AR agonists via receptor internalization, confirmation, cell-based, FAP fluorogen, flow cytometry, single point, cherry pick 1 | shares compounds with B2AR ag | Am2.2-beta2AR cells, FAP surface receptor; hits give low values | percent response (surface receptor), % at 10 µM | actives 25% (n = 1,100);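 active means surface receptor percent response at or below 58%, roughly 3 SD from nonfluorescent compounds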
FAP fluor counter: counter-screen for beta-2AR agonists: fluorescence in Am2.2 cells; shares compounds with B2AR ag; FAP fluorogen flow cytometry, fluorescence counterscreen; hits give low values; calls only at 10 µM; 1,100 tested, under 10 active; AID 588765;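 active means percent response below a set limit in fluorescence channel 1 and below 50% in channel 8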
Numbers stand for hits; - = inactive; . = not tested or not shown.

SMILES | PfHsp90 set2 | B2AR ag | TIM10 inh | tim10-1 inh | tim23-1 inh | Beta2AR ag CP1 | FAP fluor counter
O=C(Cn1c(=O)oc2ccccc21)N1CCCC1 | - | - | - | - | - | . | .
CCN1/C(=C/C=C/C=C/C=C/c2sc3ccccc3[n+]2CC)Sc2ccccc21 | - | - | - | - | - | . | .
COCCNC(=O)c1c(N)n(CCCn2ccnc2)c2nc3ccccc3nc12 | - | 65 | - | - | - | - | -
COc1ccc(CCc2nnc(NS(C)(=O)=O)s2)cc1 | - | - | - | - | - | . | .
O=C(COc1ccc(S(=O)(=O)N2CCOCC2)cc1)Nc1ccccc1Cl | - | - | - | - | - | - | -
Cc1ccc(C2(SCC(N)C(=O)O)c3ccccc3-c3ccccc32)cc1 (centres undefined) | - | - | . | . | . | . | .
Cc1ccc(/C(=N/Nc2ncnc3ccccc23)C(=O)O)cc1 | - | - | - | - | - | - | -
CCCCNC(=O)NS(=O)(=O)c1ccc(NC(=O)CCC(=O)c2cccs2)cc1 | - | - | - | - | - | . | .
CCC(NC(=O)c1cc(COc2ccc(C)nc2)on1)c1ccc(C)cc1 (centres undefined) | - | - | - | - | - | - | -
C=CCNC(=S)N1CCN(Cc2ccc3c(c2)OCO3)CC1 | - | - | - | - | - | . | .
CCOc1ccc(N=c2scc(-c3ccccc3)n2CCO)cc1 | - | - | - | - | - | . | .
Cc1ccc(NC(=O)CSc2ccc3nnc(CCNC(=O)c4ccccc4)n3n2)c(C)c1 | - | 62 | - | - | - | - | -
COc1ccc(CCNCC(O)Cn2c3ccccc3c3ccccc32)cc1OC (centres undefined) | - | 48 | - | - | - | 53 | -
COC(=O)CSc1nc(N)c(C#N)c(-c2ccc(O)cc2)c1C#N | - | 67 | - | - | - | - | -
CCOC(=O)c1cn(C2CC2)c2c(F)c(NCCCN(C)C)c(F)cc2c1=O | - | 64 | - | - | - | 38 | -
CCn1c(COc2ccc(Cl)cc2)nnc1SCc1ccc(C#N)cc1 | - | 44 | - | - | - | - | -
Cc1cccc(CN2CCC(Oc3ccc(C(=O)N4CCCCC4)cc3)CC2)c1 | - | - | - | - | - | - | -
O=C(Nc1ccccn1)c1ccc(Cl)s1 | - | - | - | - | - | . | .
CN(C)c1ccc(C=c2c3ccccc3n3c2c2ccccc2[n+]3C)cc1 | - | 50 | . | . | . | - | -
COc1ccc(Nc2nc3c([nH]2)c(=O)[nH]c(=O)n3C)cc1 | - | - | - | - | - | . | .
Cc1ccc(O)c(NC(=O)c2cccc(NC(=O)c3ccco3)c2)c1 | - | 85 | - | - | - | 19 | -
Cc1ccc(-c2nc(NC(=O)c3nn(C)cc3[N+](=O)[O-])sc2C)cc1C | - | 80 | - | - | - | 48 | -
N#CC(C(=S)Nc1ccccc1)c1nc2ccccc2[nH]1 (centres undefined) | - | - | - | - | - | - | -
N/C(Cc1cccs1)=N\OC(=O)COc1ccccc1Cl | - | - | - | - | - | . | .
O=C(Nc1ccc(CN2CCOCC2)cc1)c1ccc(Br)o1 | - | - | - | - | - | . | .
N#C/C(=C\c1ccc(O)c([N+](=O)[O-])c1)C(=O)NCc1ccccc1 | - | - | - | - | - | . | .
CCCCn1c(N)c(N(CCOC)C(=O)COC(=O)c2ccccc2NCCO)c(=O)[nH]c1=O | . | - | . | . | . | . | .
COC(=O)N/N=C/c1ccccc1OCc1ccccc1 | - | - | - | - | - | . | .
Nn1cnnc1N/N=C/c1ccccc1C(F)(F)F | - | - | - | - | - | . | .
